Most compounds without a hit are left out; they make up all but 5.6% or so of the library.
Cardio protect: myocardial damage modulation in H9c2 cells; H9c2 cardiomyocytes, H2O2 injury protection, ATPLite, 2 h; protection from H2O2 cell death, % at 20 µM; 360,000 tested, 0.63% active;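 active = compounds giving at least 50% protection of heart cells from peroxide-induced death in the single-dose screen, raw or plate-pattern-corrected value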
PfGluPho inh: PfG6PD (Plasmodium falciparum) enzyme inhibition. PfGluPho enzyme, NADPH resazurin-diaphorase fluorescence. inhibition, % at 20 µM. 350,000 tested, 0.78% active;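 active = inhibition reaching at least a set limit at 20 µM in the primary screen, cut at about 59% in these data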
ALR inh: blocks human ALR sulfhydryl oxidase activity | inhibition, % (concentration not given with the values) | purified ALR, DTT oxidation, H2O2 HRP-luminol luminescence | P55789 | 290,000 tested, 3.8% active;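 active = mean replicate inhibition above about 79%, with every replicate also reaching it, limit read from the data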
Target sequence (P55789 whole entry, looked up): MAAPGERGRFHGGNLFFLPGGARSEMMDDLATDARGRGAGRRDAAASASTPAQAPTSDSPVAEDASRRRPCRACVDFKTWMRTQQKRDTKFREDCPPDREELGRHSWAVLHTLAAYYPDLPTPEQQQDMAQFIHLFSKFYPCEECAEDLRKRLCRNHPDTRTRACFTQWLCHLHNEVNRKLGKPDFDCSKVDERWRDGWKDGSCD
PHOSPHO1 block: blocks human PHOSPHO1 phosphatase activity | inhibition, % at 13.3 µM | Q8TCT1 | AID 1565 | 290,000 tested, 1.1% active | recombinant PHOSPHO1, absorbance phosphatase assay; in the data active = inhibition above about 60%
Target sequence (Q8TCT1 whole entry, looked up): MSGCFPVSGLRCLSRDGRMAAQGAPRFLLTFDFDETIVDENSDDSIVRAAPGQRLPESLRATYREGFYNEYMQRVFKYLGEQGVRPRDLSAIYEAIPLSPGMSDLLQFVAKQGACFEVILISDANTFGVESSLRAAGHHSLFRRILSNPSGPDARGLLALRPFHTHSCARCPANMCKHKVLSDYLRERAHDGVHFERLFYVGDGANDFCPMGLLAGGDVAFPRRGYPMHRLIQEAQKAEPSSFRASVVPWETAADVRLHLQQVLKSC
PfM18AAP inh: PfM18AAP enzyme inhibition | 290,000 tested, 1.2% active | recombinant PfM18AAP, H-Glu-NHMec fluorogenic cleavage | AID 1822 | inhibition, % at 7.35 µM;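 active = inhibition above the campaign mean inhibition over all tested compounds plus 3 SD, cut at about 28% in these data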
A number is an active result; - = inactive; . = no result given.

SMILES	Cardio protect	PfGluPho inh	ALR inh	PHOSPHO1 block	PfM18AAP inh
CC1(C)CN(c2ccccc2)N(C(=O)c2ccc(F)cc2)C1=O	-	-	100.1	-	-
CCOC(=O)C1CCN(Cc2cnc(Oc3ccc(Cl)cc3C)s2)CC1	-	-	-	-	-
COc1ccc(Br)cc1CNC(=O)Nc1cccs1	-	-	-	-	-
Cc1ccc(NC(=O)CSc2ncn[nH]2)c([N+](=O)[O-])c1	-	-	.	.	.
O=C(NCc1ccc2c(c1)OCO2)c1ccc(CS(=O)Cc2cccc(Cl)c2)o1 (stereo unspecified)	-	-	94	-	-
CCOC1=C/C(=C/c2c(N)n3nc(S(=O)(=O)CC)sc3nc2=O)C=CC1=O	-	-	98.6	-	-
O=C(COc1ccccc1)Nn1cnc2ccccc21	-	-	-	97	-
C[C@H](CO)N1C[C@H](C)[C@@H](CN(C)S(=O)(=O)c2ccccc2F)Oc2ncc(C#Cc3cccnc3)cc2C1=O	-	-	.	.	.
FC(F)(F)c1ccc(Nc2nnnc3ccccc23)cc1	-	-	-	61	-
O=C(COC(=O)/C=C/c1ccccc1)NC1CCCCCC1	-	-	.	.	.
Cc1cc(C)c(NC(=O)Cn2nnc(C(=O)NCc3ccc4c(c3)OCO4)c2N)c(C)c1	-	-	-	-	-
CCCCNC1=CC(=O)C(=O)c2ccccc21	-	-	-	60.2	-
CN(C)CCCN1c2ccccc2Sc2ccc(C(F)(F)F)cc21	-	-	97.9	-	-
CCOC(=O)c1ccc(NC(=O)c2c(NC(=O)CCC(=O)O)sc3c2CCCCC3)cc1	-	-	-	-	-
CCN(CC)c1ccc2c(c1)oc(=O)c1c(Cl)cc(=O)oc12	-	-	97.0	-	-
Cc1cc(C(=O)C(=O)NC(C)C)c(C)n1-c1ccc([N+](=O)[O-])cc1	-	-	-	-	-
N#Cc1ccccc1NC(=S)NC(=O)c1cccs1	-	-	98	-	-
Cc1c(Nc2nc(-c3ccccc3)cs2)c(=O)n(-c2ccccc2)n1C	-	-	.	-	-
COc1ccc(C(=O)Nc2sc3c(c2C#N)CCN(C(C)=O)C3)cc1	-	-	-	-	-
O=C(CSCCO)Nc1cccc2ccccc12	-	-	-	-	-
Cc1cccc(N2CCN(c3cccc(C)c3)C2c2cccnc2)c1	-	-	95	-	-
O=C(c1ccc(Br)o1)N1CCN(CCc2ccncc2)CC1	-	-	.	-	-
CCc1cc(SC#N)cc(CC)c1NC(=O)CCl	-	-	99.0	-	-
Cc1cc(C(=O)NCc2ccccc2Cl)n(-c2ccccc2)n1	-	-	-	-	-
Cc1oc2c(O)c(O)ccc2c(=O)c1-c1ccccc1	69	-	99	-	.
SMILES	Cardio protect	PfGluPho inh	ALR inh	PHOSPHO1 block	PfM18AAP inh
COc1cccc(C(C)(O)c2nc(-c3ccc(S(C)(=O)=O)cc3)cs2)c1 (stereo unspecified)	-	.	.	.	.
O=C(O)c1ccccc1-c1nc(-c2ccccc2)c(-c2ccccc2)[nH]1	-	-	-	-	-
Cc1cc(=O)[nH]c(SCC(=O)Nc2nnc(CC(C)C)s2)n1	-	-	-	-	-
Cc1nnc(NC(=O)c2c(-c3ccccc3)noc2C)s1	-	-	-	-	-
CCOC(=O)C1CCCN(C(=O)CCC(=O)Nc2ccc3nc(N4CCOCC4)cc(C)c3c2)C1 (stereo unspecified)	59	-	.	-	-
COc1ccc(CCn2c(N3CCN(C)CC3)nc3c2c(=O)[nH]c(=O)n3C)cc1	-	-	-	-	-
CCOc1cc(/C=C/c2ccc3cccc([N+](=O)[O-])c3n2)ccc1OCC(=O)N(C)C	57	-	-	-	-
Cc1ccc(-n2c(Cc3ccccc3)n[nH]c2=S)cc1	-	-	92	101	-
COc1ccc(C2CC23N=C(c2ccccc2)OC3=O)cc1 (stereo unspecified)	-	-	97	-	-
Cc1nc(N)sc1N=Nc1ccc(Br)cc1	-	-	98.9	-	-
CCCCn1c(NCc2ccc3c(c2)OCO3)nc2ccccc21	-	-	92	-	-
C[C@@H]1O[C@@H](O[C@H]2[C@H](O)[C@@H](O)[C@H](Oc3c(-c4ccc(O)cc4)oc4cc(O)cc(O)c4c3=O)O[C@@H]2CO)[C@H](O)[C@H](O)[C@H]1O	-	-	-	.	.
O=C(CSc1ncnc2nc[nH]c12)c1ccc([N+](=O)[O-])cc1	-	-	93	-	-
O=C(CS(=O)(=O)Nc1ccc(F)cc1Cl)Nc1ccc(F)cc1Cl	-	-	.	-	-
CCN(C(=O)c1ccncc1)c1c(N)n(Cc2ccccc2)c(=O)[nH]c1=O	-	-	.	.	.
CSc1nsc(SC)c1C(=O)N1CCN(S(=O)(=O)c2ccc(C)cc2)C1C (stereo unspecified)	-	-	-	-	-
Cc1cccc(Nc2ncnc3nc[nH]c23)c1	-	-	94.7	-	-
CC1OC(Oc2c(-c3cc(O)c(O)c(O)c3)oc3cc(O)cc(O)c3c2=O)C(O)C(O)C1O (stereo unspecified)	-	-	.	-	45
O=c1cc(CO)oc(C(Nc2ccccn2)c2ccc(F)cc2)c1O (stereo unspecified)	-	-	98	-	-
Cc1ccc(C)n1-c1nc(=S)[nH][nH]1	-	-	-	102	-
CNc1cncc(-c2cccc(C(=O)N(C)C)c2)n1	-	.	.	.	.
COC1=C/C(=C/c2c(N)n3nc(CC(=O)N4CCCCC4)sc3nc2=O)C=CC1=O	-	-	99.6	-	-
COc1ccc(NC(=O)c2cc(-c3ccncc3)nc3ccccc23)c(OC)c1	-	-	-	.	.
Cc1cccc(NC(=O)CSc2c3c(nc4ccccc24)CCC3)n1	-	-	98.6	-	-
CN(C)C(CNC(=O)c1cc2ccccc2o1)c1ccco1 (stereo unspecified)	-	-	-	.	.
SMILES	Cardio protect	PfGluPho inh	ALR inh	PHOSPHO1 block	PfM18AAP inh
CC(NC(=O)NC(=O)c1cccc([N+](=O)[O-])c1)C1CC1 (stereo unspecified)	-	-	-	75	-
CN(C)/C=C1\Oc2ccc3ccccc3c2C1=O	-	-	-	-	-
COc1cc(NC(=S)NCc2cccnc2)cc(OC)c1OC	-	-	-	63	-
CCOc1cc(N2CCOCC2)c(OCC)cc1NC(=O)c1cc(S(=O)(=O)N2CCOCC2)ccc1F	-	-	-	.	.
CCOc1ccc(CNc2nc3ccccc3n2CCN2CCOCC2)cc1	-	-	97	-	-
O=C(NCc1n[nH]c(=S)n1-c1ccc(Br)cc1)c1ccc(S(=O)(=O)N2CCCC2)cc1	-	-	91	-	-
O=c1cc(CSc2ccc([N+](=O)[O-])cc2)nc2sccn12	72	-	-	-	-
COc1ccc(N2CCN(C(=O)CCc3nnc4ccc(N5CCC(C)CC5)nn34)CC2)cc1	-	-	90	-	-
CC(=O)Nc1c(O)nc(SCC(=O)Nc2ccc(C(C)=O)cc2)[nH]c1=O	-	-	98.4	-	-
CCc1ccccc1N(CC(=O)Nc1cccnc1)S(=O)(=O)c1ccccc1	-	-	-	-	-
CCCOc1ccc(C(=O)C(CN2CCCC2)c2ccccc2)cc1 (stereo unspecified)	-	-	96	-	-

Assay outcomes: PubChem, several laboratories
